Bioassay records from PubChem.
Sampled rows, rich in hits. Any-hit rate of the full collection: about 0.41%.
GAA inhib = blocks human lysosomal alpha-glucosidase; P10253; purified human GAA, 4-MU-alpha-glucoside fluorescence; Potency, µM (highest dose often 76.9 µM), inactives show at the top dose activity change, negative = inhibition, most hits filed as inhibitors; actives 0.005% (n = 200,000); AID 1466;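 also: plate controls were uninhibited enzyme wells for no effect and no-enzyme background for full effect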
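Human enzyme at 4 nM with 400 uM 4-methylumbelliferyl-alpha-D-pyranoside, citrate/phosphate buffer pH 5.0, 0.005% Tween-20, 20 min at room temperature. Compounds up to 77 uM. 4-MU fluorescence (Ex 365/Em 440) read after NaOH/glycine stop; AC50 from Hill fit.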
GAA spleen mod = inhibitors or activators of human alpha-glucosidase in spleen homogenate | P10253 | human spleen homogenate, 4-MU-alpha-glucoside fluorescence | Potency, µM (top dose mostly 79.9 µM), for inactives: top-dose activity change, negative = inhibition, most hits filed as inhibitors | actives 0.006% (n = 240,000) | AID 2112;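 also: 0% = enzyme with vehicle and -100% = no enzyme basal signal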
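Human spleen homogenate (1 ug) with 4-methylumbelliferyl-alpha-D-glucopyranoside (1 mM final) in 50 mM citrate/phosphate pH 5.0, 0.01% Tween-20; 40 min at 37 C. Stopped at pH 10; 4-MU fluorescence Ex 365/Em 440 nm; AC50 by Hill fit.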
N370S GC mod = inhibitors or activators of N370S glucocerebrosidase for Gaucher disease | Potency, µM (series often up to 59.4 µM), inactives show at the top dose activity change, negative = inhibition, actives largely listed as inhibitors | actives 0.092% (n = 330,000) | N370S GC spleen homogenate, 4MU-glucoside fluorescence | AID 2101 | P04062;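 also: 0% = full enzyme activity and -100% = no enzyme basal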
Lamin A splicing = changes lamin A minigene splicing in HeLa cells | HeLa LMNA splicing GFP/RFP minigene ratio, 48 h | Potency, µM (titrated, usually from 46.1 µM), for inactives: at the highest dose ratio change, negative = inhibition, most hits filed as inhibitors | actives 0.01% (n = 200,000); active = well fitted inhibition curve with a large enough effect in the signal ratio, with a control signal flat, not every such curve was filed as active; inconclusive = small, poorly fitted or top-dose-only effect, or effect the other way, or a change in a side signal; the % refers to the signal ratio
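Read-out is the ratio of GFP to DsRed2 object intensity, acquired by 488 nm laser-scanning cytometry on HeLa lamin A-EGFP minigene reporter cells. Compound incubation 48 hrs at 37 °C in Opti-MEM with 2% FBS; DMSO 0.5% final.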
GAA glycogen mod = GAA glycogen-cleavage inhibition or activation | P10253 | recombinant GAA, glycogen substrate, Amplex Red glucose oxidase fluorescence | Potency, µM (titrated, usually from 76.4 µM), without a hit: at the top dose activity change, negative = inhibition, hits mostly inhibitors | actives 0.38% (n = 300,000);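 also: 0% = full enzyme reaction and -100% = no-enzyme basal signal; the screen sought inhibitors and activators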
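Natural-substrate format: glycogen cleavage by 4 nM human enzyme, glucose read by Amplex Red coupling (Ex 573, Em 610 nm). Normalized to enzyme and no-enzyme controls.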
* marks the source's active call; other numbers are inactive results; ? = inconclusive; nt = not tested or not shown; ! = not confirmed by another sample; [ ] = another dose, or the depositor's remark. Unless noted, calls follow the shape of the dose curve; as a rule, active = well fitted curve in the direction sought with a large enough effect; inconclusive = small, poorly fitted or top-dose-only effect, or another doubt; inactive = no such curve, though single readings can be large; an effect the other way counts as inactive or inconclusive. Unless noted, % is scaled to controls: 0 for no effect and ±100 for the full control effect; potency is read from the fitted curve at half-maximal effect.

SMILES | GAA inhib | GAA spleen mod | N370S GC mod | Lamin A splicing | GAA glycogen mod
CC/C(=C(\c1ccccc1)c1ccc(OCCN(C)C)cc1)c1ccc(O)cc1 | nt | -4.4% | ? | nt | nt
Oc1ccc(C[C@H]2NCCc3cc(O)c(O)cc32)cc1O | nt | nt | -8.5% | nt | ?
NC1CCCC[C@@H]1N (stereo partly drawn) | nt | 9.8% | -6.3% | nt | nt
C=CC1CC=CCC1 (stereo not drawn) | nt | 0.2% | -24.6% | nt | nt
CNC(=O)Oc1cccc2ccccc12 | nt | -2.6% | 2.1% | ? | 35.5µM*
COc1cccc([C@@]2(O)CCCCC2CN(C)C)c1 (stereo partly drawn) | nt | 2.7% | -12.1% | nt | nt
COc1ccc2c(c1)c(CCN1CCOCC1)c(C)n2C(=O)c1cccc(Cl)c1Cl | nt | -0.8% | 12.6µM* | nt | nt
CN1C(=O)C(Cc2ccsc2)C(=O)N(C)C1=O | -13.2% | -0.4% | 0.5% | 8.0% | 6.2%
CN1C(=O)C(Cc2ccc3c(c2)OCO3)C(=O)N(C)C1=O | -4.0% | -5.1% | nt | 2.7% | 39.8µM*
O=C(CCl)c1ccccc1 | nt | -1.0% | 11.3% | nt | nt
ON1C2CCCCC2N(O)C1c1ccccc1F (stereo not drawn) | 1.4% | -3.5% | -2.3% | -1.9% | 8.84µM*
COc1ccc2c(c1)CCC1C2CC[C@@]2(C)C(O)CCC12 (stereo partly drawn) | nt | 8.9% | 8.0% | ? | nt
CCOC(=O)c1c(C)n(CCN2CCN(C)CC2)c2ccc(OC)cc12 | -7.3% | 0.0% | -7.0% | 5.5% | 4.2%
CCCC/C(C)=C/[C@@H](NP(=O)(c1ccccc1)c1ccccc1)c1ccccc1 | ? | 1.6% | -2.8% | -11.6% | 1.26µM*
C[C@]12CC[C@@H]3c4cc(O)c(O)cc4CC[C@H]3[C@@H]1CC[C@@H]2O | -34.3%[15.4 µM] | 7.0% | -9.1% | ? | 3.14µM*
CC1(C)N(O)C2CCCCC2N1O (stereo not drawn) | -0.9% | -3.4% | 3.6% | 12.0% | -22.1%
O=c1c2ccccc2[se]n1-c1ccccc1 | -8.5%[15.4 µM] | -5.4% | 22.4µM*! | ? | -6.1%
Cc1ccc(N2C(=O)NC(=O)/C(=C\c3cc(C)n(-c4ccc(C(=O)O)cc4)c3C)C2=O)cc1 | nt | nt | -7.6% | nt | 4.5%
O=c1cc(-c2ccc(O)c(O)c2)oc2c(C3O[C@H](CO)[C@@H](O)[C@H](O)[C@H]3O)c(O)cc(O)c12 (stereo partly drawn) | ? | -16.1% | -18.3% | 0.1% | 4.47µM*
Cc1cc2c(s1)Nc1ccccc1N=C2N1CCN(C)CC1 | -0.3%[15.4 µM] | -2.9% | -4.9% | ? | 5.62µM*
NC1CCCCC1N (stereo not drawn) | nt | 2.5% | -4.3% | nt | nt
CCCCC/C=C\C/C=C\C/C=C\C/C=C\CCCC(=O)Nc1ccc(O)cc1 | ? | 0.1% | -14.0% | 19.3%[46 µM] | 31.6µM*
CC12CCCCC1N(O)CN2O (stereo not drawn) | -0.6% | 2.2% | -15.9% | -6.7% | 17.8µM*
O=C1C=CC(=O)C(Cl)=C1 | nt | -11.6% | 13.1% | nt | nt
O=C1CC(c2cccnc2)=NN1c1ccccc1 | -8.9% | 1.6% | -5.6% | 2.9%[46 µM] | -18.6%
SMILES | GAA inhib | GAA spleen mod | N370S GC mod | Lamin A splicing | GAA glycogen mod
CCOC(=O)C1(CCOc2ccccc2)CCN(Cc2cnc(SC)nc2)CC1 | 1.4% | -0.6% | 20µM* | nt | 4.2%
O=C(Nc1ccc(COc2ccccc2)cc1)Oc1ccccc1N1CCOCC1 | -7.7% | -0.2% | -0.4% | ? | 3.98µM*
CCOP(=S)(OCC)Oc1ccc([N+](=O)[O-])cc1 | nt | 9.1% | 9.4% | nt | nt
O=[N+]([O-])C(Br)Br | nt | 3.7% | -8.3% | nt | nt
CN1[C@H]2CC(OC(=O)[C@H](CO)c3ccccc3)C[C@H]1[C@H]1O[C@H]12 (stereo partly drawn) | nt | 6.1% | -1.0% | ? | nt
CN1CCN(c2ccc(NC(=O)Oc3ccccc3)cc2)CC1 | 4.1% | -2.6% | -11.8% | 9.4% | ?
N#Cc1c(/N=C/c2c(O)n(Cc3ccco3)c(=O)[nH]c2=O)sc2c1CCCC2 | 11.0% | -5.1% | 1.8% | 1.8% | 14µM*
C[C@]12CC[C@@H]3c4ccc(O)c(O)c4CC[C@H]3[C@@H]1CC[C@@H]2O | -12.9%[15.4 µM] | 10.6% | -3.8% | ? | 8.84µM*
Oc1ccc(CC2CC3CCN2CC3)cc1O (stereo not drawn) | 1.4% | -1.7% | -5.7% | -0.4% | 3.52µM*
O=C1CC(NC(=O)C(F)(F)F)=NN1c1ccccc1 | 3.5% | -12.2% | -7.3% | -13.5%[46 µM] | 17.8µM*
O=C1CC(N(O)c2ccccc2)C(=O)N1Cc1ccccc1 (stereo not drawn) | -6.2% | 1.9% | -5.7% | -3.7% | 31.6µM*
CC(C)(Cl)Cl | nt | 0.6% | -3.2% | nt | nt
Cc1cc(/C=C2\C(=O)NC(=O)N(c3ccc(F)cc3)C2=O)c(C)n1-c1ccc(C(=O)O)cc1 | 28.2µM* | 0.4% | nt | nt | ?
